{"source": "PubChem BioAssay (EPA / NIEHS)", "note": "Records with an inconclusive call do not appear. The source made the active and inactive calls. How the source made its calls, unless noted: active means hit-call score of the fitted dose curve at least 0.9, where 1 is the maximum; inconclusive means response in the unintended direction; inactive means score below 0.9.", "data": [{"system": "not listed separately", "assay": "Tanguay_ZF_120hpf_TRUN_legacy: (Legacy) Oregon State University Tanguay Lab 120 Hour Post-fertilization zebrafish Assay for Truncated Body (AID 2283655)", "conditions": "not given", "outline": "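Single dechorionated zebrafish embryos received test chemical from 6 hpf in 0.64% DMSO, kept at 28C. At 120 hpf, brightfield inspection noted any truncated body.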", "values": [{"molecule": "O=C(Oc1ccccc1)c1cccc(C(=O)Oc2ccccc2)c1", "outcome": "inactive"}, {"molecule": "O=C(O)CN(CC(=O)O)CC(=O)O", "outcome": "inactive"}, {"molecule": "O=C1CCCCC1", "outcome": "inactive"}, {"molecule": "CC(C)OC(=O)C(C)(C)Oc1ccc(C(=O)c2ccc(Cl)cc2)cc1", "outcome": "inactive"}, {"molecule": "CCCC[C@H]1CN(CC2CCOCC2)C(=O)OC12CCN(C1(C)CCN(C(=O)c3c(C)ncnc3C)CC1)CC2", "outcome": "inactive"}, {"molecule": "CSc1ccc(Oc2ccc(S(N)(=O)=O)cc2CN(C)C)cc1C", "outcome": "inactive"}, {"molecule": "CCCCCCCCCC[N+](C)(C)[O-]", "outcome": "inactive"}, {"molecule": "O=C(O)c1cccnc1", "outcome": "inactive"}, {"molecule": "Cc1ccc(-c2cc(C(F)(F)F)nn2-c2ccc(S(N)(=O)=O)cc2)cc1", "outcome": "inactive"}, {"molecule": "CC(COCC(C)OC(=O)c1ccccc1)OC(=O)c1ccccc1", "note": "(stereo unspecified)", "outcome": "inactive"}, {"molecule": "N[C@@H](Cc1c[nH]c2ccccc12)C(=O)O", "outcome": "inactive"}, {"molecule": "CC(=O)CC(c1ccccc1)c1c(O)c2ccccc2oc1=O", "note": "(stereo unspecified)", "outcome": "inactive"}, {"molecule": "CO[C@@H]1COCC[C@@H]1N[C@@H]1CC[C@@](C(=O)N2CCc3ncc(C(F)(F)F)cc3C2)(C(C)C)C1", "outcome": "inactive"}, {"molecule": "Cc1occc(=O)c1O", "outcome": "inactive"}, {"molecule": "CN(C)CCCN1c2ccccc2Sc2ccc(Cl)cc21", "outcome": "inactive"}, {"molecule": "NCCOCCOCCN", "outcome": "inactive"}, {"molecule": "CCCCC(CC)COC(=O)CCCCCCCC(=O)OCC(CC)CCCC", "note": "(stereo unspecified)", "outcome": "inactive"}, {"molecule": "OCC(CO)n1cnc(-c2ccc(F)cc2)c1-c1ccnc(Oc2ccccc2)n1", "outcome": "inactive"}, {"molecule": "COC(=O)CCC(=O)OC", "outcome": "inactive"}, {"molecule": "CCC(C)N(C)C(=O)c1cc2ccccc2c(-c2ccccc2Cl)n1", "note": "(stereo unspecified)", "outcome": "inactive"}, {"molecule": "COc1ccc(OC(F)(F)F)cc1CN[C@H]1CCCN[C@H]1c1ccccc1", "outcome": "inactive"}, {"molecule": "OCC(O)CO", "outcome": "inactive"}, {"molecule": "Nc1nc(Cl)nc2c1ncn2[C@H]1C[C@H](O)[C@@H](CO)O1", "outcome": "inactive"}, {"molecule": "CC1=C(C)S(=O)(=O)CCS1(=O)=O", "outcome": "inactive"}, {"molecule": "O=C1NC(=O)C(c2ccccc2)(c2ccccc2)N1", "outcome": "inactive"}, {"molecule": "CCCCC(CC)CO", "note": "(stereo unspecified)", "outcome": "inactive"}, {"molecule": "C#CC(O)C(CC)CCCC", "note": "(stereo unspecified)", "outcome": "inactive"}, {"molecule": "CCCCc1nc2cccnc2n1Cc1ccc(-c2ccccc2-c2nnn[nH]2)cc1", "outcome": "inactive"}]}, {"system": "not listed separately", "assay": "Tanguay_ZF_120hpf_NC_legacy: (Legacy) Oregon State University Tanguay Lab 120 Hour Post-fertilization zebrafish Assay for Notochord and Tail Malformation (AID 2283656)", "conditions": "not given", "outline": "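Binary notochord-distortion calls, made by brightfield inspection, form the read-out; activity is fitted in the positive direction against DMSO. Exposure ran statically from 6 to 120 hpf at 28C with 0.64% DMSO.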", "values": [{"molecule": "O=C(Oc1ccccc1)c1cccc(C(=O)Oc2ccccc2)c1", "outcome": "inactive"}, {"molecule": "O=C(O)CN(CC(=O)O)CC(=O)O", "outcome": "inactive"}, {"molecule": "O=C1CCCCC1", "outcome": "inactive"}, {"molecule": "CCCC[C@H]1CN(CC2CCOCC2)C(=O)OC12CCN(C1(C)CCN(C(=O)c3c(C)ncnc3C)CC1)CC2", "outcome": "inactive"}, {"molecule": "CCCCCCCCCC[N+](C)(C)[O-]", "outcome": "inactive"}, {"molecule": "O=C(O)c1cccnc1", "outcome": "inactive"}, {"molecule": "Cc1ccc(-c2cc(C(F)(F)F)nn2-c2ccc(S(N)(=O)=O)cc2)cc1", "outcome": "inactive"}, {"molecule": "N[C@@H](Cc1c[nH]c2ccccc12)C(=O)O", "outcome": "inactive"}, {"molecule": "CO[C@@H]1COCC[C@@H]1N[C@@H]1CC[C@@](C(=O)N2CCc3ncc(C(F)(F)F)cc3C2)(C(C)C)C1", "outcome": "inactive"}, {"molecule": "Cc1occc(=O)c1O", "outcome": "inactive"}, {"molecule": "CN(C)CCCN1c2ccccc2Sc2ccc(Cl)cc21", "outcome": "inactive"}, {"molecule": "OCC(CO)n1cnc(-c2ccc(F)cc2)c1-c1ccnc(Oc2ccccc2)n1", "outcome": "inactive"}, {"molecule": "COC(=O)CCC(=O)OC", "outcome": "inactive"}, {"molecule": "CCC(C)N(C)C(=O)c1cc2ccccc2c(-c2ccccc2Cl)n1", "note": "(stereo unspecified)", "outcome": "inactive"}, {"molecule": "OCC(O)CO", "outcome": "inactive"}, {"molecule": "Nc1nc(Cl)nc2c1ncn2[C@H]1C[C@H](O)[C@@H](CO)O1", "outcome": "inactive"}, {"molecule": "O=C1NC(=O)C(c2ccccc2)(c2ccccc2)N1", "outcome": "inactive"}, {"molecule": "C#CC(O)C(CC)CCCC", "note": "(stereo unspecified)", "outcome": "inactive"}]}, {"read-out": "solute carrier (SLC10A1), SLC10A1 (gene 6554)", "assay": "LTEA_HepaRG_SLC10A1: Life Technologies and Expression Analysis (LTEA) Assay for solute carrier (SLC10A1) using HepaRG (AID 2283657; active means hit-call score of the fitted dose curve at least 0.9, where 1 is the maximum; inactive means score below 0.9)", "conditions": "mRNA level, 48 h; actives raise or lower the signal", "description": "(§1) LTEA_HepaRG is a cell based, multiplexed-readout assay that uses HepaRG, a human liver cell line, with measurements taken at 48 hours after chemical dosing on a 96-well plate.LTEA_HepaRG_SLC10A1 is one of 102 assay component(s) measured in the LTEA HepaRG cell culture assay. It is a marker of NR mediated transport.Data from the assay component LTEA_HepaRG_SLC10A1 was analyzed into 1 endpoint. This assay endpoint, LTEA_HepaRG_SLC10A1, was analyzed with bidirectional fitting relative to DMSO as the negative control and baseline of activity. Using a type of inducible reporter, measures of mRNA induction for gain or loss-of-signal activity can be used to understand regulation of transcription factor activity. To generalize the intended target to other relatable targets, this assay endpoint is annotated to the transporter intended target family, where the subfamily is sodium/bile acid cotransporter.\n(§2) A total of 1060 chemcials from the ToxCast library were tested in eight-point concentration-response experiments. Cell culture and cytotoxicity assays were conducted at Thermo Fisher Scientific's Custom Services facility (Madison, WI). A single lot of human HepaRG cells (Thermo Fisher Scientific, Frederick, MD) was used for the cell culture experiments. 96-well format collagen type I coated plates of human HepaRG cells were prepared using established methods. Briefly, cryopreserved HepaRG cells were thawed, plated at a density of approximately 100,000 cells/well in HepaRG Thaw, Plate, and General Purpose media (HPRG770, Thermo Fisher Scientific), and incubated for 48 hours. 0.5% DMSO was selected as vehicle control to balance the requisite need of DMSO in HepaRG cultures to maintain differentiation (for example, baseline metabolism, proportions of hepatocytes vs. cholangiocytes), while enabling further hepatic receptor pathway activation (for example, PXR and CAR) in response to chemical exposure. 48 hours after plating, the culture medium was replaced with HepaRG Serum-Free Incudtion Media. Cells were exposed to each test chemical in duplicate and maintained in CO2 incubators for another 48 hours. Chemical plates were thawed to room temperature and 200x concentrations of treatment groups were prepared. 8-point conentration-reponse curves were made with the highest exposure at 100 uM, followed by half-log dilutions, all in 0.5% DMSO. Each test plate contained variouse controls, induction positive controls (1mM phenobarbital), cytotoxicity positive controls ([…] aflatoxin B1), vehicle controls (0.5% DMSO), and total lysis controls (0.5% DMSO). Cell morphology images were taken using an Essen IncuCyte FLR automated microscope, with six 96-well plates imaged in about 24 minutes. Images were captured and exported and JPEG files. Spent culture media was transfered to black-well plates for the LDH assay, and remaining media was sorted at -80 C for later use. Cells were treated with RLT buffer and frozen until shipped for gene expression analysis. Total RNA was isolated from the cell suspension in 75 uL of Buffer RLT (Qiagen, Germantown, MD 20874) by Quintiles/Expression Analysis (Durham, NC) using a custom isolation procedure. Total RNA from each plate well was transferred to a preamplification plate. Fluidigm's 96.96 Dynamic ArrayTM (Fluidigm, Amsterdam, the Netherlands) technology was used for gene expression analyses by quantitative reverse transcription polymerase chain reaction (qRT-PCR, performed by Quintiles/Expression Analysis, Durham, NC)89. Standard TaqManTM Assays (Applied Biosystems/ThermoFisher Scientific, Foster City, CA) were used to assess the expression of 93 genes selected based on their selectivity and sensitivity to important hepatic receptors known to be modulated by environmental chemicals; importance in human hepatocyte functionality; and hepatotoxicity. […]", "values": [{"molecule": "CCCCCCCCCC[N+](C)(C)[O-]", "outcome": "inactive"}, {"molecule": "Cc1occc(=O)c1O", "outcome": "inactive"}, {"molecule": "CN(C)CCCN1c2ccccc2Sc2ccc(Cl)cc21", "AC50": "21 µM (active)"}, {"molecule": "CCC(C)N(C)C(=O)c1cc2ccccc2c(-c2ccccc2Cl)n1", "note": "(stereo unspecified)", "AC50": "37.7 µM (active)"}, {"molecule": "CCCCC(CC)CO", "note": "(stereo unspecified)", "outcome": "inactive"}]}, {"read-out": "matrix metalloproteinase-1 (MMP1), MMP1 (gene 4312)", "assay": "LTEA_HepaRG_MMP1: Life Technologies and Expression Analysis (LTEA) Assay for matrix metalloproteinase-1 (MMP1) using HepaRG (AID 2283658; active means hit-call score of the fitted dose curve at least 0.9, where 1 is the maximum; inactive means score below 0.9)", "conditions": "mRNA level, 48 h; actives raise or lower the signal", "description": "as §1, with “plate.LTEA_HepaRG_MMP1” for “plate.LTEA_HepaRG_SLC10A1”, “Fibrosis.Data” for “NR mediated transport.Data”, “LTEA_HepaRG_MMP1” for “LTEA_HepaRG_SLC10A1”, “LTEA_HepaRG_MMP1,” for “LTEA_HepaRG_SLC10A1,”, “protease” for “transporter”, “matrix metalloproteinase.” for “sodium/bile acid cotransporter.”\nas §2", "values": [{"molecule": "CCCCCCCCCC[N+](C)(C)[O-]", "outcome": "inactive"}, {"molecule": "Cc1occc(=O)c1O", "outcome": "inactive"}, {"molecule": "CN(C)CCCN1c2ccccc2Sc2ccc(Cl)cc21", "AC50": "84.9 µM (active)"}, {"molecule": "CCC(C)N(C)C(=O)c1cc2ccccc2c(-c2ccccc2Cl)n1", "note": "(stereo unspecified)", "outcome": "inactive"}, {"molecule": "CCCCC(CC)CO", "note": "(stereo unspecified)", "outcome": "inactive"}]}]}
